Broadly, the AC50 is the midpoint of the concentration-response curve, whichever way the signal moves.

SMILES strings stand for the structures. Inconclusive results are not listed. Where a structure was tested more than once in an assay, its records may differ in their call. Calls of active or inactive are those of the source. How the source made its calls: active means hit-call score of the fitted dose curve at least 0.9, where 1 is the maximum; inconclusive means response in the unintended direction; inactive means score below 0.9.

Sequence of Estrogen receptor (Homo sapiens) (P03372 whole entry, looked up): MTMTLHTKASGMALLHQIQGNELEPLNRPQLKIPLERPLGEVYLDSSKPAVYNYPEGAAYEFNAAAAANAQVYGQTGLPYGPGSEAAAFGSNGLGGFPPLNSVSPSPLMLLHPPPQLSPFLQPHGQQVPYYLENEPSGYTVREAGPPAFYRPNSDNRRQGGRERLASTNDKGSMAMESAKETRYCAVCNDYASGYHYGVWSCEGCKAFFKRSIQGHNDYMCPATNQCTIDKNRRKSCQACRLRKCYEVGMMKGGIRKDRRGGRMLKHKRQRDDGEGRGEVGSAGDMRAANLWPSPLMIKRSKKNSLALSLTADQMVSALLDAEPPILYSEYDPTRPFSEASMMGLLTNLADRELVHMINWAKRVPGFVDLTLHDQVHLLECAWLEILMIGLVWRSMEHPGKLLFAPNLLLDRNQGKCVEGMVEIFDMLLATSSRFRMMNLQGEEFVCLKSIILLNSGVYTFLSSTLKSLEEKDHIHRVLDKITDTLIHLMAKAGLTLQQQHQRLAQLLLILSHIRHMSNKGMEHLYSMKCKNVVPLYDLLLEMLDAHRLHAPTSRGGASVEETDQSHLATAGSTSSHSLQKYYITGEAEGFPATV

In this experiment the target is Estrogen receptor (Homo sapiens) (UniProt P03372). Nature of the experiment: NVS_NR_hER: NovaScreen (NVS) Nuclear Receptor Binding Assay for human Estrogen Receptor (ER) (AID 2283348). On the procedure:
NVS_NR_hER is a biochemical, single-readout assay that uses extracted gene-proteins from MCF7 in a cell-free assay. Measurements were taken 18 hours after chemical dosing in a 96-well plate.NVS_NR_hER is one of one assay component(s) measured or calculated from the NVS_NR_hER assay. It is designed to make measurements of radioligand binding, a form of binding reporter, as detected with scintillation counting signals by Lysate-based radiodetection technology.Data from the assay component NVS_NR_hER was analyzed into 1 assay endpoint. This assay endpoint, NVS_NR_hER, was analyzed in the positive analysis fitting direction relative to DMSO as the negative control and baseline of activity. Using a type of binding reporter, loss-of-signal activity can be used to understand changes in the binding as they relate to the gene ESR1. Furthermore, this assay endpoint can be referred to as a primary readout, because the performed assay has only produced 1 assay endpoint. To generalize the intended target to other relatable targets, this assay endpoint is annotated to the nuclear receptor intended target family, where the subfamily is steroidal.
Binding assays used specific radioligands (tritiated, iodinated) with non-radioactive competitive displacement ligands in agonist or antagonist protocols (as indicated) and various reference compounds and inhibitors to titrate specific binding to receptors and transporters. Most enzyme assays (CYPs, kinases, phosphatases, proteases, HDACs) used recombinant protein and specific substrates (fluorescence mostly, some colorimetric and radioactive) and inhibitors, followed by a biochemical separation of substrate and product. All assays for the biochemical HTS were initially run in duplicate at a single concentration (10 uM for CYP450 assays and 25 uM for all others). […] Each assay was run with positive and negative controls, and concurrent controls on every plate. The follow-up (secondary) screen tested active chemical-pairs in concentration series, as well as a few additional assays not tested in the primary screen, some selected negative inactives, and several cases re-run in the concentration series for confirmatory purposes.
On to `CO/N=C(/C(=O)OC)c1ccccc1COc1ccccc1C`, for which the outcome was inactive.
On the same count and under the same terms, in the case of `CC(Cl)(Cl)C(=O)O` it was “inactive”; in that of `O=P(OCC(Br)CBr)(OCC(Br)CBr)OCC(Br)CBr` (centres undefined), “inactive”.
For the compound `O=P1(N(CCCl)CCCl)NCCCO1` (centres undefined), the AC50 is 15.7 µM (active) and the compound was called inactive.
`CCCCN(CC)C(=O)SCCC`: the AC50 was 3.02 µM (active).
Consider `Nc1ccc(Sc2ccc(N)cc2)cc1`, for which the AC50 is 11 µM (active).
Turning to `C=CC(=O)OCC(CC)(COC(=O)C=C)COC(=O)C=C`, the result was inactive and the AC50 was 13.7 µM (active).
As to `CCC(C)(C)c1ccc(O)cc1`, the compound was classed as inactive.
Consider `COCCOCCO`, for which the call was inactive.
Regarding `CCCCCCCc1ccc(O)cc1`, the AC50 was 18.8 µM (active) and the outcome was inactive.
For `CCCN(CCC)c1c([N+](=O)[O-])cc(C(C)C)cc1[N+](=O)[O-]`, the compound was called inactive.
Take `c1ccc(OP(Oc2ccccc2)Oc2ccccc2)cc1`: the outcome was inactive.
For `CC(C)Nc1ccc(Nc2ccccc2)cc1`, the compound was classed as inactive.
On the same count and under the same terms, the value for `ClC(Cl)(Cl)c1ccccc1` was “inactive”; that for `ClC1=C(Cl)C2(Cl)C3C(Cl)C(Cl)CC3C1(Cl)C2(Cl)Cl` (centres undefined) was “inactive”; that for `CCCCN(CCCC)SN(C)C(=O)Oc1cccc2c1OC(C)(C)C2` was “inactive”.
Consider `CCOP(=S)(OCC)SCn1nnc2ccccc2c1=O`, for which the call was inactive.
The same measure, in the same setting: in the case of `CCCCc1ccc(O)cc1` it was “inactive”; in that of `[N-]=[N+]=[N-]`, “inactive”.
With `O=S(=O)(c1ccc(O)cc1)c1ccc(O)cc1`, the AC50 is 4.77 µM (active).
Turning to `CC1(C)CN=C(NN=C(/C=C/c2ccc(C(F)(F)F)cc2)/C=C/c2ccc(C(F)(F)F)cc2)NC1`, the AC50 is 8.61 µM (active).
